Hits are enriched below; roughly 5.4% of the tested compounds scored in any of these assays.
Beta apoptosis = blocks beta cell apoptosis; protection from apoptosis, % (test concentration not listed); 300,000 compounds, 0.8% hits; INS-1E cytokine-induced death, ATP luminescence, 48 h; percent of positive-control rescue, neutral wells zero;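 active means Every replicate reaches about 75%, or at least half do and their mean reaches it too, limit read from the data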;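 further: 0% = cytokine-treated negative control wells and 100% = positive control rescue; higher means more ATP so stronger rescue from cytokine killing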
SKKanGAS inh = inhibitors of SKKanGAS S. pyogenes growth in kanamycin (SK-promoter or general growth effect) | inhibition, % at 7.5 µM | AID 1662 | 300,000 compounds, 1.3% hits | BacTiter-Glo, 6 h;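 active means mean replicate score, as percent of positive control median, at least 50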;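 further: strain carries kanamycin resistance gene driven by streptokinase promoter and grows in 40 µg/ml kanamycin; loss of luminescence reflects streptokinase promoter inhibition or plain growth inhibition; 0% = median of DMSO wells and 100% = positive control at its reference dose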
CSC inhib = cancer stem cell inhibition | cancer stem cell-like cells viability, luminescence | inhibition, % at 7.5 µM | 300,000 compounds, 1.1% hits | AID 2717; in the data active means inhibition above about 75%; tested in HMLE shEcad cells
MPTP inh = permeability transition pore inhibition. isolated mouse mitochondria, Ca2+ swelling absorbance, 30 min. inhibition, % at 10 µM. 360,000 compounds, 1.4% hits. AID 602449;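 active means inhibition of 50% or more, scaled per plate between neutral and stimulator controls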;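 further: 0% = DMSO wells given calcium and 100% = 1 mM EGTA wells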
Calb FLC = affects C. albicans growth with fluconazole. C. albicans CaCi-2 (fluconazole-resistant clinical isolate) + fluconazole, Alamar Blue growth, 48 h. growth inhibition, % (no concentration beside the values). 300,000 compounds, 0.57% hits. AID 1979;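 active means growth inhibition above about 58% in most replicates, limit read from the data, passing the limit was not always enough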;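 further: all wells also contain fluconazole at 8 µg/ml as a sub-toxic cotreatment; 0% = median of DMSO wells and 100% = median of geldanamycin control wells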
Mdm2-MdmX inh = disrupts the human Mdm2-MdmX interaction; 330,000 compounds, 3% hits; inhibition, % at 8 µM; AID 485346; O15151+Q00987; SaOS-2 split-luciferase Mdm2/MdmX complementation, luminescence;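 active means inhibition of at least 50% at 8 µM in the primary screen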
Target sequence (O15151 whole entry, looked up): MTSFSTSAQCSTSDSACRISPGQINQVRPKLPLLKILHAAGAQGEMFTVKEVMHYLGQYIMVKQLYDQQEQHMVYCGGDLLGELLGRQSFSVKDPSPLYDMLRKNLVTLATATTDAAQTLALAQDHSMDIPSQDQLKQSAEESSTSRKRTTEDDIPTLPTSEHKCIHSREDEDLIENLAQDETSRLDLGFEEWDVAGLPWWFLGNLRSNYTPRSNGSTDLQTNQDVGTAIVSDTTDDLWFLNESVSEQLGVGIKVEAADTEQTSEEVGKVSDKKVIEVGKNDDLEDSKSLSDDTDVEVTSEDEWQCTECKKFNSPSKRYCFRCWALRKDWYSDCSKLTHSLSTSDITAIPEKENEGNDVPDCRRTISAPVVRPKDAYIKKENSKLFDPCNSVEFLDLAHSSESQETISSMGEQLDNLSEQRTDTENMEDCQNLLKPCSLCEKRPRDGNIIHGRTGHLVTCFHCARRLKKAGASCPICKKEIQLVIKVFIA
Target sequence (Q00987 whole entry, looked up): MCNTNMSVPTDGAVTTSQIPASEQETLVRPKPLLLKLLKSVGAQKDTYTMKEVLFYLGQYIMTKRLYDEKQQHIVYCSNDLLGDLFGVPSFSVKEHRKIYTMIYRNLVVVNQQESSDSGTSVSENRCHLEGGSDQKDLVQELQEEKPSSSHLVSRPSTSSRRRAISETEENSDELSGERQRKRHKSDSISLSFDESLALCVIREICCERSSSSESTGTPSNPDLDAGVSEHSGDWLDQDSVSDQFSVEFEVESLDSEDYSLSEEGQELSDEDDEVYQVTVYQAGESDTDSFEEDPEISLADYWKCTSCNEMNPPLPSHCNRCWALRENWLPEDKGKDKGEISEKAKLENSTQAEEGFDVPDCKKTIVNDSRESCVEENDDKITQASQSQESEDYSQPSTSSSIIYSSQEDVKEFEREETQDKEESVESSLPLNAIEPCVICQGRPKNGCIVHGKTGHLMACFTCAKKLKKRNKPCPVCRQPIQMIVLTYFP
Mdm2-MdmX conf = confirmation of human Mdm2/MdmX interaction inhibitors | shares compounds with Mdm2-MdmX inh | Mdm2-MdmX binding, luminescent assay | inhibition, % at 8 µM | 10,000 compounds, 55% hits; in the data active means inhibition above about 40%
FLuc counter = counter-screen for Mdm2/MdmX inhibitors: full-length luciferase | AID 504607 | shares compounds with Mdm2-MdmX inh | SaOS-2 full-length luciferase counterscreen, luminescence | inhibition, % at 8 µM | 6,200 compounds, 77% hits;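 active means mean inhibition at 8 µM reaching about 37%, which flags the compound as non-specific, limit read from the data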;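 further: p53-null SaOS-2 cells with luciferase driven by a doxycycline-inducible promoter; compound on cells about two nights before reading with doxycycline added after day one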
* = called active by the depositor; ? = inconclusive; nt = no result given.

SMILES | Beta apoptosis | SKKanGAS inh | CSC inhib | MPTP inh | Calb FLC | Mdm2-MdmX inh | Mdm2-MdmX conf | FLuc counter
CC(O)C1CCC2C3CC[C@H]4CC(O)CCC4(C)C3CC3(OCCO3)C12C (stereo partly specified) | 11 | 2 | -13 | -1 | 2 | 29 | nt | nt
COc1ccc(Nc2oc(COc3ccc(Cl)cc3)nc2C#N)cc1 | 3 | 12 | 29 | 3 | -8 | 61* | 44* | 77*
CCN1CCN(C(=O)c2cc(COc3ccc4ncccc4c3)on2)CC1 | 45 | -1 | 7 | 11 | 1 | -6 | nt | nt
Cc1n[nH]c(=O)c2c(NC(=O)CSc3c(Cl)cccc3Cl)oc(C)c12 | -2 | -21 | -5 | -2 | 2 | 5 | nt | nt
CCC(C)NC(=O)C1c2ccccc2C(=O)N1Cc1ccc(OC)cc1OC (stereo unspecified) | 2 | 0 | -11 | 0 | 1 | -11 | nt | nt
COc1ccc(Nc2nc(N3CCCCC3)c3ccccc3n2)cc1 | 73 | 2 | 16 | 44 | -14 | 59* | 30 | nt
COc1cc2c(cc1NC(=O)c1ccc(C(C)(C)C)cc1)CCCC2 | 3 | -4 | 58 | 5 | 0 | 69* | 74* | 62*
COc1ccc(-c2c(C)nn3c(N4CCN(Cc5ccccc5)CC4)cc(C)nc23)cc1OC | 7 | 2 | 26 | -1 | 3 | 50* | 9 | nt
COc1ccc2c(c1)[nH]c1c(=O)n(/N=C/C3C(C)C=C(C)CC3C)c(=O)[nH]c12 (stereo unspecified) | 53 | 0 | 100* | 3 | 6 | 69* | 13 | nt
COc1cccc(-c2nnc3n2N=C(C(C)(C)C)CS3)c1 | -48 | -17 | -17 | 3 | -30 | 85* | 99* | 51*
Cc1cc(-n2[nH]c(C)c(C)c2=O)nc(-c2ccccc2O)n1 | 46 | 11 | 18 | 3 | 4 | 8 | nt | nt
COc1ccc(NS(=O)(=O)c2cc(C)ccc2NC(=O)c2cc(C)oc2C)cc1 | 26 | 13 | 3 | 1 | 9 | 64* | 58* | 126*
O=C(CCCCn1c(=O)c2ccccc2n(Cc2ccc(F)cc2Cl)c1=O)NCc1ccco1 | -4 | -6 | 13 | -2 | 0 | 54* | 25 | nt
CC(C)C[C@H](NC(=O)c1nc[nH]c1C(=O)NCC(=O)OCc1ccccc1)C(=O)OCc1ccccc1 | -6 | 27 | -2 | 1 | 3 | 1 | nt | nt
Cc1cccc(N2CCN(C(=O)c3ccc4[nH]c(C)c(C)c4c3)CC2)c1C | -4 | nt | 62 | 1 | nt | 60* | 58* | 71*
N#CC(C(=O)CCN1C(=O)C2CC=CCC2C1=O)c1nc2ccccc2[nH]1 (stereo unspecified) | 0 | -1 | nt | 1 | nt | -2 | nt | nt
CN(C[C@H](Cc1ccccc1)N(C[C@@H](CC1CCCCC1)N(CCc1ccccc1)N=O)N=O)N=O | 2 | 5 | 14 | 0 | -18 | 3 | nt | nt
CC1CCCCN1C(=O)CSc1nnc(-c2ccco2)o1 (stereo unspecified) | -9 | 0 | 2 | 0 | -3 | -19 | nt | nt
COc1ccc(-n2c(C)nnc2SCC(=O)N2CCOCC2)cc1 | -5 | 0 | -14 | 0 | 4 | 17 | nt | nt
O=C(O)c1ccccc1C(=O)Nc1cccc([N+](=O)[O-])c1 | nt | -2 | -9 | 0 | -2 | 1 | nt | nt
CCCn1c(=N)c(C(=O)NCc2ccc3c(c2)OCO3)cc2c(=O)n3cccc(C)c3nc21 | 18 | 12 | 9 | -2 | 4 | 70* | 19 | nt
Cc1oc(-c2ccccc2Cl)nc1Cn1cccc1C1=NC(c2ccccc2)CO1 (stereo unspecified) | 2 | ? | 49 | 5 | -3 | 55* | 57* | 90*
Nc1c(Cl)cc(-c2[nH]c3cc(C(=O)NCCO)ccc3c(=O)c2O)cc1Cl | 5 | 5 | 4 | 2 | 69 | -7 | nt | nt
O=C(Nc1ccccc1)c1nc2ccccc2s1 | -4 | -15 | 22 | 7 | -46 | -297 | nt | nt
C=CCNC(=O)CN(c1cc(Cl)ccc1OC)S(=O)(=O)c1ccc(C)c([N+](=O)[O-])c1 | nt | 6 | 0 | 4 | -19 | 10 | nt | nt
SMILES | Beta apoptosis | SKKanGAS inh | CSC inhib | MPTP inh | Calb FLC | Mdm2-MdmX inh | Mdm2-MdmX conf | FLuc counter
Cc1cc(NC(=O)CCC(=O)N(Cc2ccco2)C(C(=O)NC2CCCCC2)c2ccccc2)no1 (stereo unspecified) | -7 | 2 | 1 | 0 | 6 | 13 | nt | nt
Cc1ccc(N/C(N)=N/c2nc(C)cc(N3CCCCC3)n2)c(C)c1 | 111* | -8 | 7 | 33 | 14 | 78* | 40* | 67*
COc1cc(NC(=O)c2cc3cccc(OC)c3o2)cc(C(=O)Nc2cccc(C(F)(F)F)c2)c1 | 24 | 7 | 36 | 15 | -3 | 59* | 56* | 41*
CC(C)=CCc1c(O)cc(O)c2c(=O)c3c(CC=C(C)C)c(O)ccc3oc12 | 28 | 106* | -5 | nt | -7 | 94* | 29 | nt
COC(=O)c1[nH]c2ccc(F)cc2c1NS(=O)(=O)c1ccc(OC)cc1 | 7 | -3 | 56 | -1 | -2 | 57* | 58* | 62*
CCN(CC(=O)NCc1cccs1)C(=O)COc1ccc(C(N)=O)cc1 | nt | nt | nt | -3 | nt | -4 | nt | nt
Cc1ccc(NC(=O)c2ccc(N/N=C/c3cccc(O)c3)c([N+](=O)[O-])c2)cc1 | 63 | 18 | 48 | 7 | -6 | 77* | 48* | 76*
COc1ccc(-c2cc(C(F)(F)F)n3ncc(C(=O)N4CCc5ccccc5C4)c3n2)cc1 | 9 | nt | 8 | -1 | -6 | 54* | 22 | nt
Cc1cc(CNC(=O)CCc2nnc(CCCc3ccccc3)o2)nn1C | -1 | 13 | nt | -5 | ? | -6 | nt | nt
COc1ccc(/C=N/NC(=O)c2cc(O)c(O)c(O)c2)cc1Cn1cc([N+](=O)[O-])cn1 | nt | -2 | nt | 4 | 97* | nt | nt | nt
CCS(=O)(=O)N1CCN(c2ccc([N+](=O)[O-])c(NCC3CCCO3)c2)CC1 (stereo unspecified) | 2 | -4 | 13 | 0 | 32 | 6 | nt | nt
O=C1CCCc2c1cc(C(=O)Nc1ccc(Br)cn1)c(=O)n2-c1ccccc1 | 1 | 17 | -7 | -1 | 59 | 57* | 30 | nt
Cc1cc(NC(=O)C(C)Sc2nc(-c3cccs3)nc3ccccc23)no1 (stereo unspecified) | nt | nt | nt | 0 | nt | 84* | 52* | 68*
N#CC1=C(N)Oc2cc3c(cc2C1c1ccc(Cl)cc1)OCO3 (stereo unspecified) | 2 | 27 | 44 | 1 | 41 | 61* | 46* | 60*
